# According to publication PMC7862700, “An all-to-all approach to the identification of sequence-specific readers for epigenetic DNA modifications on cytosine”:
# What was measured:
# Test in all cases: DAPPL (digital affinity profiling via proximity ligation, sequencing); 10 mM Tris-HCl pH 7.5, 50 mM NaCl, 1 mM DTT, 4% glycerol, room temperature, 30 min; GST-TFs on glutathione beads, 16-mer random dsDNA library, 0.1% formaldehyde crosslink after washing; high values mean tight binding
# Conditions in all cases: protein: recombinant; tags: N-terminal GST; dsDNA, one strand shown
# FLI1 = target: T1, FLI1 (Homo sapiens, UniProt Q01543 1-452)
# T1 sequence: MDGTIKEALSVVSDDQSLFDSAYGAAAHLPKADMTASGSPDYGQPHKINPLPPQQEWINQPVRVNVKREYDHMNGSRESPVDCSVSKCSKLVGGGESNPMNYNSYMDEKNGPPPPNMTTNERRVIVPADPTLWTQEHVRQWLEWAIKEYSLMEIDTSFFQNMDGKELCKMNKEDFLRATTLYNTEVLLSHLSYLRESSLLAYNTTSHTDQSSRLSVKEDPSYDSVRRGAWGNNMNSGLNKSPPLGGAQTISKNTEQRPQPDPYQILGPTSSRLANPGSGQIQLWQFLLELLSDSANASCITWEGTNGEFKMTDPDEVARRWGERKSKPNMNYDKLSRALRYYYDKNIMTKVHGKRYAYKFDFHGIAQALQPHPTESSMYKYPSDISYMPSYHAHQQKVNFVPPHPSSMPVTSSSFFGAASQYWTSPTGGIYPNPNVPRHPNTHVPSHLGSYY
# Procedure, shortened: (§1)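 Human transcription factors carrying a GST fusion were produced in yeast, bound to glutathione beads, tagged with DNA barcodes and pooled together with a tag-only sample. Each pool was held with 200 nmole of a random double-stranded 16-mer DNA library in Tris/NaCl/DTT/glycerol buffer for 30 min at room temperature, then washed, crosslinked in 0.1% formaldehyde, proximity-ligated with BsaI/T4 ligase (1 h, 37 °C), PCR-amplified and sequenced on an Illumina NextSeq500. Binding signal is the read frequency of each hexamer for a given factor divided by its frequency in the tag-only sample.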
# ELK1 = target: T2, ELK1 (Homo sapiens, UniProt P19419 1-428)
# T2 sequence: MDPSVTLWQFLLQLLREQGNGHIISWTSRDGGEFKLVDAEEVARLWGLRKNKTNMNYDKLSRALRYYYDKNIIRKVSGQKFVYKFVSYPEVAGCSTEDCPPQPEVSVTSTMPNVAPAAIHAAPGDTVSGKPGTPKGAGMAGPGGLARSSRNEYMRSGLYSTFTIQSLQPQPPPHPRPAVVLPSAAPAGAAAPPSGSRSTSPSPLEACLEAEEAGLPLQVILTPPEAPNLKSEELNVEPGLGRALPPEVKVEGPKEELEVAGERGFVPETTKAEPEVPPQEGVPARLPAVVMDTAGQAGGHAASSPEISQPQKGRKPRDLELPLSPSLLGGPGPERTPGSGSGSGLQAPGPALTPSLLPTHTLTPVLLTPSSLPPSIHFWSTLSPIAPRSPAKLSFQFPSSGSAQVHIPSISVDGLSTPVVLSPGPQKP
# Procedure, shortened: as §1
# GABPA = target: T3, GABPA (Homo sapiens, UniProt Q06546 1-454)
# T3 sequence: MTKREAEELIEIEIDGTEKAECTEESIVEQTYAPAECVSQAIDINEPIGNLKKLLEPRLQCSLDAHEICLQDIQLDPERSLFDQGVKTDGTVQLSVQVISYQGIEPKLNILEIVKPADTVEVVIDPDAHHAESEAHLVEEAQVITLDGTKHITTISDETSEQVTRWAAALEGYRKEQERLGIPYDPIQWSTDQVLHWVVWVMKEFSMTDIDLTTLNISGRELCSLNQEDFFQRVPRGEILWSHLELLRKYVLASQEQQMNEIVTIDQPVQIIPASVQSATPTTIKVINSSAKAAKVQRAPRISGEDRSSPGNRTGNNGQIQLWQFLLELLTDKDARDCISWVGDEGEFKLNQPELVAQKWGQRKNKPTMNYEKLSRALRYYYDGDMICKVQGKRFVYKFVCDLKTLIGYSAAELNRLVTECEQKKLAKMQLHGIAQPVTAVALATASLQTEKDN
# Procedure, shortened: as §1
# ERG = target: T4, ERG (Homo sapiens, UniProt P11308 1-479)
# T4 sequence: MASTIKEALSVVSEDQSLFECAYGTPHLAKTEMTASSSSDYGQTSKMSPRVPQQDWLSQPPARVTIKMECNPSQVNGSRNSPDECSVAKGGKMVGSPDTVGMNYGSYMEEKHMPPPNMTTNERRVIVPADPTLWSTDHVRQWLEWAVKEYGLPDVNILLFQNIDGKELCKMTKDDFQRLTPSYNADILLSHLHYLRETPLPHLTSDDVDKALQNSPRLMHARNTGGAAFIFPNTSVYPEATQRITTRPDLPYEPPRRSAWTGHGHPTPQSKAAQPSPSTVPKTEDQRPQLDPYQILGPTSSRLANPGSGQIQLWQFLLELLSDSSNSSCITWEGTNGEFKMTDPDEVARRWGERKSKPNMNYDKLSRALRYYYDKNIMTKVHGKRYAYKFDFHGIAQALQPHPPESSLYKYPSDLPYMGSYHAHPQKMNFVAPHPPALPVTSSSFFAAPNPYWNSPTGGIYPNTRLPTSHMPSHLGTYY
# Procedure, shortened: as §1
# ELF1 = ELF1 (Homo sapiens, UniProt P32519 1-619)
# Procedure, shortened: as §1
# EHF = target: T5, EHF (Homo sapiens, UniProt Q9NZC4 1-300)
# T5 sequence: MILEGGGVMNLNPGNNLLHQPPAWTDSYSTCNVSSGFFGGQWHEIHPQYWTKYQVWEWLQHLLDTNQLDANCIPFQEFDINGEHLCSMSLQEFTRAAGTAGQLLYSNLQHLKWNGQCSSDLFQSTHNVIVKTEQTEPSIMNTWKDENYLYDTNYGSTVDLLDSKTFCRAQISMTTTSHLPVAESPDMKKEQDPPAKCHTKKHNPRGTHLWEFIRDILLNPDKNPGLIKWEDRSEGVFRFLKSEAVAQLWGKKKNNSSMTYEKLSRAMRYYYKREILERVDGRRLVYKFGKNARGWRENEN
# Procedure, shortened: as §1
# SPI1 = SPI1 (Homo sapiens, UniProt P17947 1-270)
# Procedure, shortened: as §1
# SPIB = SPIB (Homo sapiens, UniProt Q01892 1-262)
# Procedure, shortened: as §1
# ELK3 = target: T6, ELK3 (Homo sapiens, UniProt P41970 1-407)
# T6 sequence: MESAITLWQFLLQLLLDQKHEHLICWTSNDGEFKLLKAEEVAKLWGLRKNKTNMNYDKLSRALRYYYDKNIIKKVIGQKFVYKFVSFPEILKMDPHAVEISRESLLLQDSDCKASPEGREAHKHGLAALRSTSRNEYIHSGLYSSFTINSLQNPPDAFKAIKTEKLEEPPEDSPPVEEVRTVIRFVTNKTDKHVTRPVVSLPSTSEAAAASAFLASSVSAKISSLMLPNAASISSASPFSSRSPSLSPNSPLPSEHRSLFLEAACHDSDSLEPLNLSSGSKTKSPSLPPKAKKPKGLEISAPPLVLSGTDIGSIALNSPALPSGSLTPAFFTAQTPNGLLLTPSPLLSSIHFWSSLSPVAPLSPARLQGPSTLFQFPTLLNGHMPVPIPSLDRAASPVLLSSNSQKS
# Procedure, shortened: as §1
# Sequence of ELF1 (P32519 whole entry): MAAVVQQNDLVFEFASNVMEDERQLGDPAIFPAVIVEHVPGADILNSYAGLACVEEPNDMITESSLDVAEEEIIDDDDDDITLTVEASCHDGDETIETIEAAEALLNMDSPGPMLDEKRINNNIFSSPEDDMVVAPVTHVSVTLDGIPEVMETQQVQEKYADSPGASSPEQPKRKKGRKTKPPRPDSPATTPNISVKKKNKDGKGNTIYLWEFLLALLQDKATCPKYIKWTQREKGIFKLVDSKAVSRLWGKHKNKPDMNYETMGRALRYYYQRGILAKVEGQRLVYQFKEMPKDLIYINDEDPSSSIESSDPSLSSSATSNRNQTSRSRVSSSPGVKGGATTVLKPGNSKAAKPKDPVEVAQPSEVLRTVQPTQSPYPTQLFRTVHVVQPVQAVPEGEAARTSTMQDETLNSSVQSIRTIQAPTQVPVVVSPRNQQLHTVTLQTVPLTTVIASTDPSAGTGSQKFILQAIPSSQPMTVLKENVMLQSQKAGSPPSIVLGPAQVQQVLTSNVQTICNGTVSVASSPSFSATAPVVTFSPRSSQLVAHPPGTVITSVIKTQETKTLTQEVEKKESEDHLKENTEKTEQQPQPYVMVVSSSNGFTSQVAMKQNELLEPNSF
# Sequence of SPIB (Q01892 whole entry): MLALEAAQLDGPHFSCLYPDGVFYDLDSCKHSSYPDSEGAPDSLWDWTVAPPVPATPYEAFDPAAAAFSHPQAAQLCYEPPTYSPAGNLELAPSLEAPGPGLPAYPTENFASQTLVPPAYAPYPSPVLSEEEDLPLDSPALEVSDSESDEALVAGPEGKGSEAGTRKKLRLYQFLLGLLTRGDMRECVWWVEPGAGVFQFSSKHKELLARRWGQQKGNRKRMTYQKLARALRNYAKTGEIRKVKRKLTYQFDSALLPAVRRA
sequence,measurement,setting,value
CTTAAA,binding signal,FLI1,"1.12 fold enrichment (6-mer frequency, TF over GST control)"
same,binding signal,ELK1,"1.14 fold enrichment (6-mer frequency, TF over GST control)"
same,binding signal,GABPA,"1.24 fold enrichment (6-mer frequency, TF over GST control)"
same,binding signal,ERG,"1.16 fold enrichment (6-mer frequency, TF over GST control)"
same,binding signal,ELF1,"1.22 fold enrichment (6-mer frequency, TF over GST control)"
same,binding signal,EHF,"1.2 fold enrichment (6-mer frequency, TF over GST control)"
same,binding signal,SPI1,"1.22 fold enrichment (6-mer frequency, TF over GST control)"
same,binding signal,SPIB,"1.23 fold enrichment (6-mer frequency, TF over GST control)"
same,binding signal,ELK3,"1.08 fold enrichment (6-mer frequency, TF over GST control)"
